We go through eight compounds from PubChem BioAssay (EPA / NIEHS).

SMILES strings stand for the structures. Activity calls are given as the source filed them. How the source made its calls: active means hit-call score of the fitted dose curve at least 0.9, where 1 is the maximum; inactive means score below 0.9.

Experiment [1] in a line: APR_HepG2_CellCycleArrest_24hr: Apredica 24-hour HepG2 Assay for Cell Cycle Arrest (AID 2282905).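 Further: cell cycle arrest scored as ratio of 2N to 4N nuclear DNA content.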 The following applies: imaging, actives raise or lower the signal. The procedure, abridged: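 Compounds at 0.39–200 uM (0.5% DMSO) for 24 h, then fixed and Hoechst 33342 stained. Cell-cycle analysis of nuclear DNA content by high-content imaging, fitted bidirectionally versus DMSO.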

Experiment [2] is described as follows: APR_HepG2_NuclearSize_24hr: Apredica 24-hour HepG2 Assay for Nuclear Size (AID 2282907). The following applies: high-content imaging, actives raise or lower the signal. The procedure, abridged:
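HepG2 cells exposed 24 h to compounds at 0.39–200 uM (0.5% DMSO), fixed, Hoechst 33342 stained and imaged at 20x; nuclear diameter measured by automated image analysis, fitted bidirectionally against DMSO controls.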

Experiment [3] in a line: APR_HepG2_CellLoss_24hr: Apredica 24-hour HepG2 Assay for Cell Loss (AID 2282908).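 On AC50: fit in both directions so a hit may be cell loss or gain.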 The note with it: high-content imaging. The procedure, abridged:
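HepG2 cells exposed 24 hr to 0.39–200 uM compound in duplicate at 0.5% v/v final DMSO. Cells fixed in 3.7% formaldehyde and Hoechst 33342-stained. Cell number came from nuclear imaging at 20x. Bidirectional fit versus DMSO.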

Experiment [4] is described as follows: APR_HepG2_MicrotubuleCSK_24hr: Apredica 24-hour HepG2 Assay for Microtubule CSK Stabilty (AID 2282909). The note with it: HepG2 microtubule cytoskeleton imaging, actives raise or lower the signal. The procedure, abridged: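 HepG2 cells were treated 24 hr with compound at 0.39–200 uM in duplicate (0.5% DMSO final), then fixed and permeabilized. Alpha-tubulin immunofluorescence was imaged by high-content microscopy, with bidirectional fitting against DMSO and taxol as positive control.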

Experiment [5] in a line: APR_HepG2_MitoticArrest_24hr: Apredica 24-hour HepG2 Assay for Mitotic Arrest (AID 2282910). The note with it: high-content imaging, actives raise or lower the signal. The procedure, abridged:
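Compounds are dosed onto HepG2 cells across ten concentrations up to 200 uM for 24 hr. Cells are then fixed in 3.7% formaldehyde, permeabilised, and labelled for phospho-histone H3 and nuclei; images are scored by cell cycle analysis and fitted bidirectionally relative to DMSO.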

The nature of experiment [6]: APR_HepG2_MitoMembPot_24hr: Apredica 24-hour HepG2 Assay for Mitochondrial Membrane Potential (AID 2282911). The following applies: imaging, actives raise or lower the signal. The method, boiled down: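 HepG2, 24 hr dosing, 10 concentrations 0.39–200 uM, 0.5% DMSO final. Live-cell MitoTracker Red CMXRos 250 nM 30 min, then 3.7% formaldehyde fix. HCS fluorescence imaging, 20x; bidirectional fit vs DMSO baseline.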

Experiment [7] in a line: APR_HepG2_MitoMass_24hr: Apredica 24-hour HepG2 Assay for Mitochondrial Mass (AID 2282912). The following applies: high-content imaging, actives raise or lower the signal. The method, boiled down:
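HepG2 cells exposed 24 hr to 0.39–200 uM compound, 0.5% v/v DMSO, in duplicate. Stained before fixation with 250 nM MitoTracker Red CMXRos for 30 min, then imaged at 20x with Hoechst nuclei. Fitted in both directions against DMSO.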

The nature of experiment [8]: APR_HepG2_p53Act_24hr: Apredica 24-hour HepG2 Assay for p53 Activation (AID 2282913).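 Further: p53 protein immunofluorescence averaged per cell in HepG2 with Hoechst nuclei.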 The note with it: high-content imaging, actives raise or lower the signal. The method, boiled down:
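Read-out: Cy5 immunofluorescence for p53 in fixed, permeabilized HepG2, imaged by HCS with Hoechst-defined nuclei. Dosing was 24 hr at 0.39–200 uM in 0.5% DMSO. Curves were fitted bidirectionally relative to DMSO.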

A short description of experiment [9]: APR_HepG2_CellLoss_72hr: Apredica 72-hour HepG2 Assay for Cell Loss (AID 2282915). The following applies: high-content imaging. The method, boiled down:
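Cell number comes from Hoechst 33342-labelled nuclei, imaged at 20x after 3.7% formaldehyde fixation. Dosing was 0.39–200 uM, ten concentrations in duplicate, 0.5% DMSO final, for 72 h. Bidirectional fit relative to DMSO baseline.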

The nature of experiment [10]: APR_HepG2_P-H2AX_72hr: Apredica 72-hour HepG2 Assay for H2AX Phosphorylation (AID 2282916).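 Further: phospho-histone H2A.x immunostain intensity per cell marking DNA damage.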 The following applies: imaging, actives raise or lower the signal. The method, boiled down:
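HepG2 cells treated 72 h at 0.39–200 uM, 0.5% DMSO final, duplicates. Formaldehyde-fixed, Triton-permeabilised, immunostained for phospho-H2A.x with Hoechst; fluorescence imaged at 20x, bidirectional fit versus DMSO.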

The nature of experiment [11]: APR_HepG2_MitoMembPot_72hr: Apredica 72-hour HepG2 Assay for Mitochondrial Membrane Potential (AID 2282917). The note with it: imaging, actives raise or lower the signal. The procedure, abridged: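 Membrane potential read by MitoTracker Red CMXRos (250 nM, 30 min, pre-fixation) fluorescence imaging of HepG2 after 72 hr exposure. Ten concentrations, 0.39–200 uM, duplicate wells, 0.5% DMSO; fitted in both directions against DMSO baseline.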

Experiment [12] can be described thus: APR_HepG2_MitoticArrest_72hr: Apredica 72-hour HepG2 Assay for Mitotic Arrest (AID 2282918). The following applies: high-content imaging, actives raise or lower the signal. The method, boiled down: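 HepG2, 72 hr exposure, 0.39–200 uM in duplicate, 0.5% v/v DMSO final. Formaldehyde-fixed, Triton-permeabilized, anti-phospho-histone H3/FITC plus Hoechst. ArrayScan imaging at 20x; curves fit bidirectionally against DMSO baseline.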

A short description of experiment [13]: APR_HepG2_P-H2AX_24hr: Apredica 24-hour HepG2 Assay for H2AX Phosphorylation (AID 2282920). The following applies: high-content imaging, actives raise or lower the signal. The method, boiled down: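 HCS fluorescence imaging of phospho-H2A.x immunostain (with Hoechst 33342 nuclear counterstain) in HepG2 after 24 hr compound exposure; 10 concentrations, 0.39–200 uM, duplicate wells, 0.5% v/v DMSO. Gain or loss of signal fitted relative to DMSO baseline.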

Experiment [14] is described as follows: APR_HepG2_StressKinase_72hr: Apredica 72-hour HepG2 Assay for Stress Kinase (AID 2282921). The following applies: HepG2 stress kinase (phospho-c-Jun) imaging, actives raise or lower the signal. The procedure, abridged: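 HepG2 cells treated 72 hr with 0.39–200 uM compound, 0.5% v/v DMSO, duplicate wells. After formaldehyde fixation and Triton permeabilization, stained with anti-phospho-c-Jun (1:500) and Cy3 secondary, imaged at 20x. Fitted in both directions against DMSO.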

Experiment [15] in a line: APR_HepG2_StressKinase_24hr: Apredica 24-hour HepG2 Assay for Stress Kinase (AID 2282922). The note with it: HepG2 stress kinase (phospho-c-Jun) imaging, actives raise or lower the signal. The procedure, abridged: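 HepG2, 24 hr dosing, 0.39–200 uM in duplicate, 0.5% DMSO; formaldehyde fix (3.7%), 0.5% Triton X-100; anti-phospho-c-Jun + Cy3 secondary, Hoechst counterstain; ArrayScan imaging; bidirectional curve fit vs DMSO baseline.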

Experiment [16] can be described thus: APR_HepG2_p53Act_72hr: Apredica 72-hour HepG2 Assay for p53 Activation (AID 2282923).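 Further: average cellular p53 protein immunofluorescence intensity in HepG2 cells.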 The following applies: high-content imaging, actives raise or lower the signal. The procedure, abridged:
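HepG2 cells exposed 72 h to 0.39–200 uM in 0.5% DMSO, duplicates. Fixed, permeabilized cells immunostained for p53 (Cy5) with Hoechst; imaged at 20x, fluorescence analyzed bidirectionally against DMSO.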

A short description of experiment [17]: APR_HepG2_MitoMass_72hr: Apredica 72-hour HepG2 Assay for Mitochondrial Mass (AID 2282924).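 Further: MitoTracker Red CMXRos stain intensity per cell imaged as mitochondrial mass.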 The following applies: high-content imaging, actives raise or lower the signal. The method, boiled down:
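HepG2, 72 hr cmpd, 10 conc 0.39–200 uM in dup, DMSO 0.5% v/v. MitoTracker Red CMXRos 250 nM 30 min pre-fix; formaldehyde 3.7% fix 30 min RT. HCS imaging, gain/loss fit vs DMSO.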

Experiment [18] is described as follows: APR_HepG2_NuclearSize_72hr: Apredica 72-hour HepG2 Assay for Nuclear Size (AID 2282925). The following applies: high-content imaging, actives raise or lower the signal. The procedure, abridged: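 HepG2; cpd 0.39–200 uM, 10 conc, duplicate; 72 h; DMSO 0.5% v/v; fix 3.7% formaldehyde 30 min RT; Triton permeabilization; Hoechst 2 ug/mL; HCS imaging 20x; nuclear diameter; gain/loss fit vs DMSO.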

Experiment [19] in a line: APR_HepG2_CellCycleArrest_72hr: Apredica 72-hour HepG2 Assay for Cell Cycle Arrest (AID 2282914). The following applies: high-content imaging, actives raise or lower the signal. The procedure, abridged: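 HepG2, 72 hr exposure, 10-point 0.39–200 uM, duplicate, 0.5% DMSO final. Fix 3.7% formaldehyde 30 min RT, Triton X-100 0.5%, Hoechst 33342 2 ug/mL. ArrayScan 20x, six fields/well; DNA content per nucleus; bidirectional fit vs DMSO.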

Experiment [20] in a line: APR_HepG2_MicrotubuleCSK_72hr: Apredica 72-hour HepG2 Assay for Microtubule CSK Stabilty (AID 2282919). The note with it: HepG2 microtubule cytoskeleton, high-content imaging, actives raise or lower the signal. The method, boiled down: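 Read-out is tubulin fluorescence intensity from high-content imaging of HepG2 cells, with nuclei identified by Hoechst 33342. Treatment lasts 72 h at 0.39–200 uM, and curves are fitted bidirectionally against the DMSO negative control.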

For `Clc1ccc(Cl)c(Cl)c1`, the result in [1], in experiment [2], in experiment [3], in experiment [4], in experiment [5] and in experiment [6] was inactive. In addition, the compound was called inactive in experiment [7], in experiment [8], in [9], in [10], in experiment [11] and in experiment [12]. The outcome in [13], in [14], in [15], in [16], in experiment [17] and in experiment [18] was inactive.

For the compound `CCN(CC)CCO`, the compound was classed as inactive in [1], in [2], in [3], in experiment [4], in experiment [5] and in [6]. Also, the compound was called inactive in experiment [7], in experiment [8], in experiment [9], in experiment [10], in experiment [11] and in experiment [12]. The compound was called inactive in [13], in experiment [14], in [15], in experiment [16], in experiment [17] and in experiment [18].

Regarding `CCOC(=O)[C@]1(c2ccccc2)Oc2ccccc2[C@@H]1N`, the outcome in experiment [1], in experiment [2], in experiment [6], in experiment [19], in experiment [11] and in experiment [20] was inactive. Besides, the call in experiment [15], in experiment [17] and in [18] was inactive. The AC50 in [3] was 86.7 µM (active); in [4], 112 µM (active); in experiment [5], 111 µM (active); in experiment [7], 107 µM (active); in [9] it was 116 µM (active); in experiment [10], 112 µM (active). Besides, the AC50 in [12] is 90.8 µM (active); in experiment [13] it was 120 µM (active); in [14] it was 109 µM (active).

Take `Clc1ccccc1Cl`: the call in [1], in experiment [2], in [3], in experiment [4], in experiment [5] and in experiment [6] was inactive. The outcome in experiment [7], in experiment [19], in experiment [9], in [10], in experiment [11] and in experiment [12] was inactive. Further, the result in [13], in experiment [14], in experiment [15], in experiment [17] and in experiment [18] was inactive.

`Cc1ccc([N+](=O)[O-])cc1`: the compound was classed as inactive in [1], in experiment [2], in experiment [3], in experiment [4], in experiment [5] and in [6]. Also, the compound was called inactive in [7], in experiment [8], in experiment [9], in experiment [10], in experiment [11] and in experiment [12]. In addition, the compound was called inactive in [13], in experiment [14], in experiment [15], in experiment [16], in experiment [17] and in experiment [18].

With `Cc1ccc(N)c(N)c1`, the compound was classed as inactive in [1], in experiment [2], in experiment [3], in experiment [4], in experiment [5] and in experiment [6]. For the same compound, the compound was called inactive in experiment [7], in experiment [8], in experiment [9], in [10], in experiment [11] and in [12]. Also, the call in experiment [13], in [14], in [15], in experiment [16], in [17] and in experiment [18] was inactive.

`c1ccc2c(c1)-c1cccc3cccc-2c13`: the result in [1], in [2], in experiment [4], in experiment [6], in experiment [7] and in [8] was inactive. For the same compound, the compound was called inactive in experiment [11], in experiment [13], in experiment [14], in experiment [15], in experiment [16] and in experiment [17]. Besides, in [18], the compound was classed as inactive. Also, the AC50 in [3] is 85.7 µM (active); in [5], 107 µM (active); in experiment [9] it was 106 µM (active); in [10] it was 108 µM (active); in experiment [12] it was 87.1 µM (active).

Consider `CC(C)(OOC(C)(C)c1ccccc1)c1ccccc1`, for which the AC50 is 36.4 µM (active) in experiment [1]; 69.6 µM (active) in experiment [3]; 77.2 µM (active) in experiment [4]; 29.9 µM (active) in experiment [5]; 19.6 µM (active) in experiment [7]; 44.4 µM (active) in experiment [9]. Besides, in [12], the AC50 was 41.9 µM (active). Moreover, the call in experiment [2], in experiment [6], in [8], in experiment [10], in [11] and in experiment [13] was inactive. The call in experiment [14], in experiment [15], in experiment [16], in [17] and in [18] was inactive.

For orientation: AC50 means the midpoint of the concentration-response curve, whichever way the signal moves.
